# Measurements published in PubChem BioAssay AID1159580 (chemical genetic matrix, 2015).
# The whole screen tested about 5,500 compounds, of which about 2,000 (36%) were called active. Another 18% or so got no clear call; they are omitted. The list shows a part of the results. A number with no mark means an inactive call. Rule as the data show it: active = normalized growth mostly below about 0.91 (no sharp cut-off); inconclusive = no clear call, values can overlap the other calls; inactive = mostly above about 0.92.
# Assay: chemical genetic growth profiling, strain panel (AID 1159580);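 also: tested at 20 µM; growth read once vehicle control cultures reached saturation at 30 °C; 1 = growth at the plate median or of vehicle wells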
# Details: S. cerevisiae deletion strains, growth OD
smiles,measurement,setting,value
CC(=O)O[C@H]1CC[C@@]2(C)C(C[C@@H](OC(C)=O)[C@@]3(C)C4=CC(=O)O[C@@H](c5ccoc5)[C@]4(C)CCC23)C1(C)C (some centres undefined),normalized growth,"locus YJR066W, strain TOR1, stronger effect = lower value",0.9
same,normalized growth,"locus YJR075W, strain HOC1, stronger effect = lower value",1.01
same,normalized growth,"locus YKL009W, strain mrt4, stronger effect = lower value",1.21 [resistant] (active)
same,normalized growth,"locus YKL068W, stronger effect = lower value",0.984
same,normalized growth,"locus YKL085W, strain MDH1 (second series), stronger effect = lower value",1.02
same,normalized growth,"locus YKL085W, strain MDH1, stronger effect = lower value",1.02
same,normalized growth,"locus YKL160W, strain elf1, stronger effect = lower value",1
same,normalized growth,"locus YKL190W, strain CNB1, stronger effect = lower value",1
same,normalized growth,"locus YKR001C, strain vps1, stronger effect = lower value",0.983
same,normalized growth,"locus YKR026C, strain gcn3, stronger effect = lower value",1.01
same,normalized growth,"locus YKR091W, strain srl3, stronger effect = lower value",1
same,normalized growth,"locus YLL001W, strain dnm1, stronger effect = lower value",1.01
same,normalized growth,"locus YLL026W, stronger effect = lower value",0.995
same,normalized growth,"locus YLL041C, strain sdh2, stronger effect = lower value",0.987
same,normalized growth,"locus YLR027C, strain aat2, stronger effect = lower value",1
same,normalized growth,"locus YLR039C, strain RIC1, stronger effect = lower value",0.985
same,normalized growth,"locus YLR058C, strain SHM2, stronger effect = lower value",1.01
same,normalized growth,"locus YLR102C, strain apc9, stronger effect = lower value",0.997
same,normalized growth,"locus YLR113W, strain HOG1, stronger effect = lower value",0.966
same,normalized growth,"locus YLR221C, strain rsa3, stronger effect = lower value",1.02
same,normalized growth,"locus YLR258W, strain gsy2, stronger effect = lower value",0.995
same,normalized growth,"locus YLR262C, strain YPT6 (second series), stronger effect = lower value",0.979
same,normalized growth,"locus YLR262C, strain YPT6, stronger effect = lower value",1.02
same,normalized growth,"locus YLR268W, strain sec22, stronger effect = lower value",1.01
same,normalized growth,"locus YLR320W, strain mms22, stronger effect = lower value",0.999
same,normalized growth,"locus YLR342W, strain FKS1, stronger effect = lower value",1
same,normalized growth,"locus YLR357W, strain rsc2, stronger effect = lower value",1.01
same,normalized growth,"locus YLR370C, strain arc18, stronger effect = lower value",1.02
same,normalized growth,"locus YLR371W, strain rom2, stronger effect = lower value",1
same,normalized growth,"locus YLR384C, strain iki3, stronger effect = lower value",0.987
same,normalized growth,"locus YLR418C, strain cdc73, stronger effect = lower value",0.954
same,normalized growth,"locus YML016C, strain PPZ1, stronger effect = lower value",1.01
same,normalized growth,"locus YML032C, strain rad52, stronger effect = lower value",0.985
same,normalized growth,"locus YML120C, strain ndi1, stronger effect = lower value",1.02
same,normalized growth,"locus YML124C, strain tub3, stronger effect = lower value",0.987
same,normalized growth,"locus YMR058W, strain fet3, stronger effect = lower value",1
same,normalized growth,"locus YMR078C, strain ctf18, stronger effect = lower value",0.981
same,normalized growth,"locus YMR125W, strain sto1, stronger effect = lower value",0.99
same,normalized growth,"locus YMR129W, stronger effect = lower value",1
same,normalized growth,"locus YMR205C, strain PFK2, stronger effect = lower value",1.01
same,normalized growth,"locus YMR223W, strain ubp8, stronger effect = lower value",0.983
same,normalized growth,"locus YMR231W, strain pep5, stronger effect = lower value",0.991
same,normalized growth,"locus YMR263W, strain SAP30, stronger effect = lower value",1.01
same,normalized growth,"locus YMR307W, strain GAS1, stronger effect = lower value",1.03
same,normalized growth,"locus YNL067W, strain RPL9B, stronger effect = lower value",0.997
same,normalized growth,"locus YNL071W, strain lat1, stronger effect = lower value",1.01
same,normalized growth,"locus YNL153C, strain GIM3, stronger effect = lower value",0.999
same,normalized growth,"locus YNL183C, strain NPR1, stronger effect = lower value",0.935
same,normalized growth,"locus YNL209W, strain ssb2, stronger effect = lower value",1.02
same,normalized growth,"locus YNL233W, strain BNI4, stronger effect = lower value",1.02
same,normalized growth,"locus YNL248C, strain rpa49, stronger effect = lower value",1.01
same,normalized growth,"locus YNL250W, strain rad50, stronger effect = lower value",0.995
same,normalized growth,"locus YNL271C, strain bni1, stronger effect = lower value",1
same,normalized growth,"locus YNL298W, strain CLA4, stronger effect = lower value",1.01
same,normalized growth,"locus YNL307C, strain MCK1, stronger effect = lower value",0.995
same,normalized growth,"locus YNL322C, strain KRE1 (second series), stronger effect = lower value",0.987
same,normalized growth,"locus YNL322C, strain KRE1, stronger effect = lower value",1.01
same,normalized growth,"locus YNR049C, strain mso1, stronger effect = lower value",1.01
same,normalized growth,"locus YNR052C, strain pop2, stronger effect = lower value",0.987
same,normalized growth,"locus YOL006C, strain TOP1, stronger effect = lower value",0.965
same,normalized growth,"locus YOL012C, strain htz1",1.15
same,normalized growth,"locus YOL147C, strain pex11, stronger effect = lower value",1
same,normalized growth,"locus YOR001W, strain rrp6, stronger effect = lower value",1.01
same,normalized growth,"locus YOR061W, strain CKA2, stronger effect = lower value",1.01
same,normalized growth,"locus YOR069W, strain VPS5, stronger effect = lower value",1
same,normalized growth,"locus YOR070C, strain gyp1, stronger effect = lower value",1.01
same,normalized growth,"locus YOR080W, strain dia2, stronger effect = lower value",1
same,normalized growth,"locus YOR083W, strain WHI5, stronger effect = lower value",1
same,normalized growth,"locus YOR106W, strain vam3, stronger effect = lower value",1.03
same,normalized growth,"locus YOR136W, strain idh2, stronger effect = lower value",0.992
same,normalized growth,"locus YOR144C, strain elg1, stronger effect = lower value",0.995
same,normalized growth,"locus YOR184W, strain ser1, stronger effect = lower value",1.01
same,normalized growth,"locus YOR231W, strain MKK1, stronger effect = lower value",0.957
same,normalized growth,"locus YOR265W, strain rbl2, stronger effect = lower value",1.02
same,normalized growth,"locus YOR270C, strain vph1, stronger effect = lower value",0.886
same,normalized growth,"locus YOR290C, strain snf2, stronger effect = lower value",0.998
same,normalized growth,"locus YOR316C, strain cot1, stronger effect = lower value",0.997
same,normalized growth,"locus YPL051W, strain arl3, stronger effect = lower value",0.997
same,normalized growth,"locus YPL055C, strain LGE1, stronger effect = lower value",1.03
same,normalized growth,"locus YPL078C, strain atp4, stronger effect = lower value",1.01
same,normalized growth,"locus YPL106C, strain sse1, stronger effect = lower value",1.02
same,normalized growth,"locus YPL240C, strain hsp82, stronger effect = lower value",0.998
same,normalized growth,"locus YPL241C, strain CIN2, stronger effect = lower value",1
same,normalized growth,"locus YPL256C, strain CLN2, stronger effect = lower value",0.96
same,normalized growth,"locus YPR119W, strain clb2, stronger effect = lower value",0.992
same,normalized growth,"locus YPR141C, strain kar3, stronger effect = lower value",0.99
same,normalized growth,"locus YPR163C, strain tif3, stronger effect = lower value",0.989
same,normalized growth,"locus YPR167C, strain met16, stronger effect = lower value",0.985
same,normalized growth,"strain wtn01, stronger effect = lower value",0.993
